The results in this text go back to PubChem BioAssay AID1224865 (Sanford-Burnham Center for Chemical Genomics, 2016).

About 1,100 (0.31%) of roughly 360,000 compounds were called active. Rule as the data show it: active = activity change above about 30% (passing the limit was not always enough); inactive = the rest. This excerpt belongs to a sample that is enriched for actives.

The target in this test is Hepatocyte nuclear factor 4-alpha (Homo sapiens) (UniProt P41235). Description: change in binding of human HNF4A to DNA, primary screen, biochemical, fluorescence polarization, FITC-DNA (AID 1224865). The conditions noted are these: 1 h, at 10 µM, hits give high values.
Chain of Hepatocyte nuclear factor 4-alpha (Homo sapiens) (P41235 whole entry, looked up): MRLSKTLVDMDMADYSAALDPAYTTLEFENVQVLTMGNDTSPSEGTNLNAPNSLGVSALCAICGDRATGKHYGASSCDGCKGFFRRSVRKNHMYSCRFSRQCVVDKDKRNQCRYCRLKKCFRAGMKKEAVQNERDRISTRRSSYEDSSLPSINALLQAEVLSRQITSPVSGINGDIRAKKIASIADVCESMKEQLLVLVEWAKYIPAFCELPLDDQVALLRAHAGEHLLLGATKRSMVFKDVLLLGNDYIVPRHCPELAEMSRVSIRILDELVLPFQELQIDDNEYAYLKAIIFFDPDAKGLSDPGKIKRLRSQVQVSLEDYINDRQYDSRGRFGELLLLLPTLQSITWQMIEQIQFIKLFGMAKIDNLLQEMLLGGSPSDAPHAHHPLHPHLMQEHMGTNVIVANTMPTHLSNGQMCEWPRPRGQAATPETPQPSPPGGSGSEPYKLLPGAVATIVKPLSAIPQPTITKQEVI
As to `CC1CC=CCC12C(=O)NC(=S)NC2=O` (stereo not given), the activity change is -0.2% (inactive).

Turning to `COc1ccccc1N=Nc1c(O)[nH]c(=S)[nH]c1=O`, the activity change is 68.8% (active). For `O=C(CN1CCCCC1)Nc1ccc(Br)cc1C(=O)c1ccccc1Cl` the value was -1.1% (inactive).

Consider `CCOCCc1c(O)[nH]c(=S)[nH]c1=O`, for which the activity change is -0.41% (inactive). Next, `C=Cn1ccnc1P(=S)(c1cc(N(CC)CC)ns1)c1nccn1C=C`: -0.17% (inactive); `O=C(CCN1CCCCC1)NCC(=O)Nc1ccc(Br)cc1C(=O)c1ccccc1`: 53% (active); `O=C1N=c2ccccc2=C/C1=C\c1c(O)[nH]c(=S)[nH]c1=O`: 4.26% (inactive). Next, `COc1ccc(-c2nn(CCC#N)cc2C(=O)Nc2ccc(C(C)=O)cc2)cc1`: 2.38% (inactive); `CN1CCN(C(=S)SCC(=O)Nc2ccc(Cl)cc2C(=O)c2ccccc2)CC1`: -2.35% (inactive); `CCN(CC)c1ccc([N+](=O)[O-])c2cccnc12`: 4.4% (inactive).
